In PubChem BioAssay AID1645860 (Buhrlage Lab, Dana-Farber Cancer Institute and Novartis …, 2021) one finds inhibition data, which are given here for 89 compounds.

Structures are written as SMILES. Out of some 47,000 compounds screened, about 2,500 (5.3%) were called active. The entries come from a sample that favours actives as a whole. Unmarked numbers belong to inactive results. Cut-off read from the data, not from the text of the source: active = inhibition above about 30%; inactive = the rest.

By inhibition is commonly meant the change of the read-out against control, counted positive when it falls.

The test deals with Ubiquitin carboxyl-terminal hydrolase 30 (Homo sapiens) (UniProt Q70CQ3). Briefly: blocks human USP30 ubiquitin-rhodamine cleavage (AID 1645860). The conditions noted are these: purified USP30, Ub-rhodamine cleavage fluorescence; at 25 µM; hits give high values.
Chain of Ubiquitin carboxyl-terminal hydrolase 30 (Homo sapiens) (Q70CQ3 whole entry, looked up): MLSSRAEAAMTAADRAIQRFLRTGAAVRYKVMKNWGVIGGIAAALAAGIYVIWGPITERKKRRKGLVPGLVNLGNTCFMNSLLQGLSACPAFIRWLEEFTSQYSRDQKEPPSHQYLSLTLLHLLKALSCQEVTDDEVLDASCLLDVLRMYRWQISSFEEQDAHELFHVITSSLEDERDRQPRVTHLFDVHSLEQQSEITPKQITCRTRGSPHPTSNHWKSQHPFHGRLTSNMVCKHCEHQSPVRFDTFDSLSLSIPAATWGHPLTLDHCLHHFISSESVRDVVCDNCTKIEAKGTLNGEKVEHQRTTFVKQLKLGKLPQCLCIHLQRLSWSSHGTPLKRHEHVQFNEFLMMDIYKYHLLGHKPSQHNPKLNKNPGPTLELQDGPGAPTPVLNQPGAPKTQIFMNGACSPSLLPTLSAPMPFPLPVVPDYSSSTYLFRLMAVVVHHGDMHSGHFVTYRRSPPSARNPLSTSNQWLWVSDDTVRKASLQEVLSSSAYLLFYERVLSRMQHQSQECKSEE
Regarding `O=C(NCC1CC1)c1nc(-c2ccc3[nH]ccc3c2)no1`, the inhibition was 0.789%.

As for `CN(CCc1ccccc1)c1nccc(N2CCN(C(=O)c3csc(-c4cccnc4)n3)CC2)n1`, the inhibition was 51.1% (active).

On to `Cc1ccc(CCNCc2c(C(=O)O)n(C)c3ccccc23)cc1`, for which the inhibition was -4.51%.

For the compound `CC(=O)Nc1ccc(C(=O)NCCn2c(C)nc3ccccc32)cc1`, the inhibition is 27.4%.

For the compound `O=C(Nc1ccc2cn[nH]c2c1)c1cnn(-c2ccccc2)n1`, the inhibition was -23.9%.

Consider `O=C(Cc1ccccc1)N1CCN(c2ccc(N3CCCC3)nn2)CC1`, for which the inhibition is -15.8%.

For the compound `C=C1CCC2[C@](C)(CCC[C@]2(C)C(=O)OC)[C@H]1CCc1ccoc1C[N+](C)(C)Cc1ccccc1` (some centres undefined), the inhibition was 72.7% (active).

In the case of `Cc1cccc(NC(=O)c2cccn2Cc2noc(C3CC3)n2)n1`, the inhibition was -19.2%.

Consider `COCCN1C(=O)Cc2c(C)nc(C3(C)CCCN(c4cc(C)ncn4)C3)nc21` (centres undefined), for which the inhibition is -104%.

As for `Clc1cc2nc(N3CCN(c4ccccn4)CC3)c3nncn3c2cc1Cl`, the inhibition was 36.4% (active).

On to `O=C(NCCc1ccccc1)c1ccc2c(=O)nc3c(-c4ccccc4F)n[nH]n3c2c1`, for which the inhibition was -10.3%.

`Cc1nn(-c2cccc(F)c2)c2c1C(C(=O)c1cc3ccccc3o1)CC(=O)N2` (centres undefined): the inhibition was 2.53%.

Regarding `Cc1ccc(-c2nc(C(=O)N3CCN(c4ccccn4)CC3)cs2)n1C`, the inhibition was -26.2%.

`CC(C)C(=O)Nc1nc2ccc(CCC(=O)Nc3ccc(F)cc3)cc2s1`: the inhibition was 26.5%.

For `Cn1c(SCc2ccc(Cl)cc2)nnc1-c1ccc2c(c1)OCCO2`, the inhibition is 30.4% (active).

Consider `CC1(C)Cc2nc(-c3ccccc3)nc(SCC(=O)Nc3cccc4ccccc34)c2CO1`, for which the inhibition is -6.78%.

As for `COc1ccc(CCNCc2c(C(=O)O)n(Cc3ccc(Cl)cc3)c3ccccc23)c(OC)c1OC`, the inhibition is 18.6%.

Consider `CCCc1cc(=O)oc2cc(OC(=O)C3CCN(C(=O)c4ccc(Cl)cc4)CC3)ccc12`, for which the inhibition was 29.6%.

In the case of `Cc1sc2nc(C3CC3)n(C3CCN(C(=O)C(C)C)CC3)c(=O)c2c1C`, the inhibition was 18.3%.

Regarding `O=C(Cc1cccc2ccccc12)Nc1nc2ccc(F)cc2s1`, the inhibition was 53.9% (active).

Consider `COc1cccc(NC(=O)C(C#N)C(=O)C2CC2c2cccc(C)c2)c1` (centres undefined), for which the inhibition was 31.3% (active).

In the case of `O=C1NCCCC12CCN(Cc1cnc3ccccc3n1)CC2`, the inhibition is 10.3%.

In the case of `CNC(=O)Nc1ccc(C2(C(=O)NC3CCCC3)CCC2)cc1`, the inhibition is -19.9%.

Regarding `CSc1nccc(-c2ccc(F)cc2)c1C#N`, the inhibition is 30.3% (active).

For `O=C(CN1C(=O)c2cccnc2Sc2ccccc21)Nc1ccc(F)cc1F`, the inhibition is -96.8%.

For `c1cc(CNCc2ccc3c(c2)OCO3)ccn1`, the inhibition was 0.888%.

In the case of `CCc1nnc(NC(=O)C2CCN(C(=O)c3ccc(F)cc3)CC2)s1`, the inhibition is -0.015%.

For the compound `O=S(=O)(c1ccc(Cl)c(-c2nnc(-c3ccccc3)o2)c1)N1CCOCC1`, the inhibition is 8.47%.

Take `COCCn1cnc2c(-c3ccccc3)cn(CC(=O)NCc3ccc(F)cc3)c2c1=O`: the inhibition is -1.66%.

In the case of `COc1ccc(CC(=O)Nc2cnc(-c3ccccc3)nc2)cc1`, the inhibition was -102%.

On to `O=C(O)C1(Cc2nc3ccccc3s2)CCCCC1`, for which the inhibition is 11.5%.

Regarding `CN(C(=O)CSCc1nc(-c2ccc(F)cc2)no1)c1ccc(F)cc1`, the inhibition was -1.42%.

Turning to `O=C(O)c1ccc(S(=O)(=O)N2CCC(Cc3ccccc3)CC2)cc1`, the inhibition was -5.01%.

Turning to `Cc1cccc(NC(=O)c2ccc(N3CCC(C)CC3)c([N+](=O)[O-])c2)c1C`, the inhibition was -29.1%.

For `Cc1nc(C2CCN(C(=O)C(C)(C)C)CC2)cc(N2CC3(CCOCC3)OC2=O)n1`, the inhibition is 6.69%.

With `Cc1c(S(=O)(=O)N2CCCCC2)c(C)n(C)c1-c1nnc(C2CCC2)o1`, the inhibition is 3.55%.

In the case of `CCN1CCN(c2ccc(NC(=O)c3cccc(C)c3)cn2)C1=O`, the inhibition is -23.3%.

As for `O=S(=O)(Nc1cccc(O)c1)c1ccc2oc3ccc(S(=O)(=O)Nc4cccc(O)c4)cc3c2c1`, the inhibition was 42.9% (active).

As to `CN(CCc1ccccn1)CC(=O)N1CCc2ccccc21`, the inhibition is -0.887%.

Regarding `Cc1cc(O)c(=O)cc2c1C[C@H]1CC(C)(C)/C=C/C[C@@]3(C)Oc4cc(=O)c(O)cc(C)c4C[C@@H]3C[C@H](O)[C@]1(C)O2`, the inhibition is -161%.

Turning to `Cc1ccc(C)c(N2C(=O)CN(S(C)(=O)=O)CC2(C)C(=O)NCc2ccccc2)c1` (centres undefined), the inhibition was -0.764%.

With `Cc1noc(-c2cccn2Cc2ccc(F)cc2)n1`, the inhibition is -50.7%.

Regarding `CC(C)n1cnc2c1C(C(=O)N1CCN(C)CC1)N(Cc1ccccc1)CC2` (centres undefined), the inhibition was 9.34%.

Consider `COc1ccc(-c2noc(-c3cccc(OCC(=O)NC(C)C)c3)n2)cc1`, for which the inhibition was -1.09%.

Turning to `Cc1ccnc(Nc2nc(-c3ccccc3)c3cc(Cl)ccc3n2)n1`, the inhibition was 82.8% (active).

Consider `Cc1c(Cl)cccc1NC(=O)CCn1cnc2ccccc2c1=O`, for which the inhibition was 74% (active).

Turning to `COc1ccc(-c2cc(C(F)F)n3ncc(C(=O)N(C)Cc4c(C)nn(C)c4C)c3n2)cc1`, the inhibition is -14.7%.

Consider `Cc1nc(C)n(CC2CCCCN2Cc2ncc(C(C)(C)C)o2)n1` (centres undefined), for which the inhibition was -97.5%.

With `COc1cc(NC(=O)c2noc3c2CCc2sccc2-3)cc(OC)c1`, the inhibition was 8.21%.

Take `COc1ccc2ccccc2c1S(=O)N1CCN(c2ccccc2F)CC1` (centres undefined): the inhibition was 1.36%.

`COc1ccc(CCNC(=O)Cn2c(=O)n(CC3CCC(C(=O)NC4CCCC4)CC3)c(=O)c3ccccc32)cc1OC` (centres undefined): the inhibition is 16.9%.

Take `CC(=O)N1CCCc2ccc(NC(=O)c3cccc([N+](=O)[O-])c3)cc21`: the inhibition is 16.5%.

For `CCC(=O)c1ccc(OCC(=O)Nc2ccc3nc(C)sc3c2)cc1`, the inhibition is -168%.

Consider `Cc1cccc2c1N(C(=O)Nc1ccc(OCc3ccccc3)cc1)CCC2`, for which the inhibition was 16.1%.

As for `Cc1c(-c2noc(-c3cccc(N(C)C)c3)n2)nnn1Cc1cccc(F)c1`, the inhibition was -2.61%.

Take `COC[C@H]1C[C@@H]2CN(S(=O)(=O)c3ccc(F)cc3)C(C)[C@H]1N2C` (some centres undefined): the inhibition was -8.47%.

For `Cc1ccc(S(=O)(=O)Nc2ccc(-c3c[n+]4ccccc4n3C)cc2)cc1`, the inhibition was 21.2%.

On to `O=c1c2cnc(N3CCCC3)nc2ccn1-c1ccccc1`, for which the inhibition is 31% (active).

Take `O=C(CSc1ncnc2c1oc1ccccc12)NC1CCCC1`: the inhibition is 29.2%.

On to `O=C(c1nc(-c2cnccn2)no1)N1CCN(c2ccccc2F)CC1`, for which the inhibition is -11.4%.

As to `COC(=O)c1ccc(NC(=O)CSc2nnc(C(C)Oc3ccccc3)n2C)cc1` (centres undefined), the inhibition is 25.4%.

On to `Cc1cc(=O)c2c(O)cccc2o1`, for which the inhibition was -221%.

As to `O=C(NCc1ccccc1F)c1nnn(-c2ccccc2)n1`, the inhibition was 14.4%.

For `CC(=O)N1C[C@H]2C3(CCN(C(=O)c4ccccc4)CC3)CC[C@@]2(C(=O)N(C)C)C1`, the inhibition is 25.8%.

For the compound `CCCC(=O)Nc1nc2ccc(CCC(=O)NCc3ccc(F)cc3)cc2s1`, the inhibition is -10.2%.

On to `COc1ccc(N(CC(=O)NCc2ccco2)S(=O)(=O)c2ccccc2[N+](=O)[O-])c(OC)c1`, for which the inhibition was 3.13%.

As to `O=C(Nc1ccccc1F)Nc1nnc2cccc(Cl)n12`, the inhibition is -21.8%.

Consider `CC(=O)N1CSCC1C(=O)N1CCC2(CC1)CNC(=O)c1ccccc1O2` (centres undefined), for which the inhibition is 6.33%.

Regarding `COc1cc(Cl)c(NC(=O)c2cc(-c3ccccn3)n[nH]2)c(OC)c1`, the inhibition was 31.5% (active).

On to `Fc1cc(F)cc(CNc2cc(-n3ccnc3)ncn2)c1`, for which the inhibition is 0.587%.

Consider `Cc1ccc(NC(=O)Cc2nc(-c3ccccc3)n[nH]2)cc1`, for which the inhibition was 44.3% (active).

Consider `CCOCCCNc1ncnc2c1sc1nc(N3CCOCC3)c3c(c12)CC(C)(C)OC3`, for which the inhibition was -0.00409%.

On to `O=C(CCCn1c(=O)c2ccccc2n(Cc2ccccc2F)c1=O)NC1CCCC1`, for which the inhibition is 15.8%.

Regarding `O=C(O)C[C@@H]1CCN(C(=O)C2CCCCC2)C[C@@H]1CC1=NCCc2ccccc21`, the inhibition is -65%.

Consider `O=C(CNC(c1ccccc1)c1ccccc1)Nc1ccc(F)cc1`, for which the inhibition was 13.6%.

As to `CCCc1cc(=O)oc2cc(OCC(=O)NCc3ccc(OC)cc3)ccc12`, the inhibition is 62.1% (active).

In the case of `CCOc1ccc(N(CC(=O)Nc2ccc(S(=O)(=O)Nc3cc(C)ccc3C)cc2)S(C)(=O)=O)cc1`, the inhibition is 1.87%.

Consider `COc1ccc(NC(=O)C(C)c2c(C)n[nH]c2C)cc1` (centres undefined), for which the inhibition was 23.5%.

For the compound `Cc1ccc(C(C)C(=O)N2CCC(c3nc4ccccc4cc3C(N)=O)CC2)cc1` (centres undefined), the inhibition was -3.47%.

For `COc1ccc(C(NC(=O)CN(C)Cc2ccc3c(c2)OCO3)c2ccccc2)cc1` (centres undefined), the inhibition is 42% (active).

As to `CC1CCCN(C(=O)c2cc(S(=O)(=O)N3CCCCC3)ccc2Cl)C1` (centres undefined), the inhibition was 8.5%.

Take `CC1CCC(NC(=O)Cn2c(=O)[nH]c3ccccc3c2=O)CC1` (centres undefined): the inhibition was 26.9%.

Regarding `CCCOc1ccc(CNC(=O)C2CCCN(c3nnc(N4CCCC4=O)s3)C2)cc1` (centres undefined), the inhibition is 5.69%.

For `Cc1ccc(S(=O)(=O)NC2=NC(c3ccccc3)c3cc(Cl)ccc3N2)cc1` (centres undefined), the inhibition is 43.7% (active).

Take `Cc1ccc(-n2c(SCC(=O)N3CCOCC3)nnc2-c2cc3ccccc3o2)cc1`: the inhibition is -10.7%.

Consider `CCc1nnc(NC(=O)c2cc(-c3ccc(C)c(C)c3O)n[nH]2)s1`, for which the inhibition is 17.9%.

Take `Cc1c(C)n2c(SCC(=O)N(C)c3ccccc3)nnc2[nH]c1=O`: the inhibition was 6.75%.

As for `CCN(C(=O)COc1cccnc1[N+](=O)[O-])c1ccccc1`, the inhibition was -14.2%.

On to `CN1CC(=O)N(C2CCCNC2)Cc2c(NC3CCc4ccccc43)ncnc21` (centres undefined), for which the inhibition is 69.8% (active).
